According to PubChem BioAssay AID1159580 (chemical genetic matrix, 2015):
Values joined by “and” are separate entries in the source; they are usually repeats but may differ in a detail not shown here. Equal entries are not always repeated. Out of some 5,500 compounds screened, about 2,000 (36%) were called active. Inconclusive results (about 18%) are left out. Cut-off read from the data, not from the text of the source: active = normalized growth mostly below about 0.91 (no sharp cut-off); inconclusive = no clear call, values can overlap the other calls; inactive = mostly above about 0.92. This is one part of the list.

Assay: chemical genetic growth profiling, strain panel (AID 1159580);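 note: tested at 20 µM; growth read once vehicle control cultures reached saturation at 30 °C; 1 = growth at the plate median or of vehicle wells; lower values mean less growth of the strain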
Settings: S. cerevisiae deletion strains, growth OD

Measured: normalized growth

COc1cc(NS(=O)(=O)c2ccc(N)cc2)ncn1
inactive: locus YAL013W, strain DEP1, hits give low values 0.998 | locus YAL021C, strain ccr4, hits give low values 0.988 | locus YAL026C, strain drs2, hits give low values 0.978 | locus YAL030W, strain snc1, hits give low values 0.999 | locus YBL061C, strain skt5, hits give low values 0.987 | locus YBR009C, strain hhf1, hits give low values 0.996 | locus YBR021W, strain FUR4, hits give low values 1 | locus YBR023C, strain chs3, hits give low values 0.983 | locus YBR171W, strain sec66, hits give low values 0.968 | locus YBR229C, strain ROT2, hits give low values 0.955 | locus YBR231C, strain swc5, hits give low values 0.979 | locus YBR279W, strain paf1, hits give low values 0.964 | locus YCL011C, strain gbp2, hits give low values 0.968 | locus YCL016C, strain dcc1, hits give low values 0.981 | locus YCL029C, strain bik1, hits give low values 0.977 | locus YCL061C, strain MRC1, hits give low values 0.979 | locus YCL069W, strain vba3, hits give low values 0.98 | locus YCR088W, strain abp1, hits give low values 0.97 | locus YDL005C, strain med2, hits give low values 0.978 | locus YDL035C, strain GPR1, hits give low values 0.993 | locus YDL040C, strain nat1, hits give low values 0.969 | locus YDL074C, strain BRE1, hits give low values 0.966 | locus YDL101C, strain DUN1, hits give low values 0.979 | locus YDL134C, strain PPH21, hits give low values 1.01 | locus YDL185W, strain tfp1, hits give low values 0.983 | locus YDL192W, strain arf1, hits give low values 0.978 | locus YDR001C, strain nth1, hits give low values 0.973 | locus YDR069C, strain doa4, hits give low values 1.03 | locus YDR101C, strain arx1, hits give low values 0.972 | locus YDR137W, strain rgp1, hits give low values 0.991 | locus YDR159W, strain sac3, hits give low values 0.916 | locus YDR162C, strain NBP2, hits give low values 0.995 | locus YDR195W, strain ref2 0.918 | locus YDR297W, strain sur2, hits give low values 1 | locus YDR318W, strain mcm21, hits give low values 0.988 | locus YDR334W, strain swr1, hits give low values 0.948 | locus YDR335W, strain msn5, hits give low values 0.971 | locus YDR388W, hits give low values 0.979 | locus YDR392W, strain spt3, hits give low values 0.982 | locus YDR502C, strain sam2, hits give low values 0.984 | locus YEL003W, strain gim4, hits give low values 1 | locus YEL037C, strain rad23, hits give low values 0.999 | locus YEL061C, strain CIN8 (second series), hits give low values 0.96 | locus YEL061C, strain CIN8, hits give low values 0.982 | locus YER015W, strain faa2, hits give low values 0.984 | locus YER016W, strain bim1, hits give low values 0.992 | locus YER110C, hits give low values 0.973 | locus YER111C, strain swi4, hits give low values 0.968 | locus YER155C, strain BEM2 (second series), hits give low values 0.975 | locus YER155C, strain BEM2, hits give low values 1 | locus YER167W, strain BCK2, hits give low values 0.992 | locus YFR010W, strain ubp6, hits give low values 0.97 | locus YGL078C, strain dbp3, hits give low values 0.977 | locus YGL086W, strain mad1, hits give low values 0.981 | locus YGL167C, strain pmr1, hits give low values 0.981 | locus YGL173C, strain kem1, hits give low values 0.993 | locus YGL227W, strain vid30, hits give low values 0.959 | locus YGL240W, strain doc1, hits give low values 0.958 | locus YGL248W, strain PDE1, hits give low values 0.978 | locus YGL253W, strain hxk2, hits give low values 0.979 | locus YGR078C, strain PAC10, hits give low values 0.977 | locus YGR135W, strain pre9, hits give low values 0.999 | locus YGR252W, strain gcn5, hits give low values 0.987 | locus YHR013C, strain ard1, hits give low values 0.986 | locus YHR027C, strain rpn1, hits give low values 0.983 | locus YHR030C, strain SLT2, hits give low values 0.997 and 0.991 | locus YHR079C, strain IRE1 (second series), hits give low values 0.99 | locus YHR079C, strain IRE1, hits give low values 0.97 | locus YHR094C, strain hxt1, hits give low values 0.987 | locus YHR129C, strain ARP1, hits give low values 0.995 | locus YHR142W, strain chs7, hits give low values 0.968 | locus YHR200W, strain rpn10, hits give low values 0.982 | locus YIL066C, strain RNR3, hits give low values 0.976 | locus YIL073C, strain SPO22, hits give low values 1.02 | locus YIL125W, strain kgd1, hits give low values 0.982 | locus YIR030C, strain dcg1, hits give low values 0.974 | locus YJL092W, strain hpr5, hits give low values 0.98 | locus YJL095W, strain BCK1 (second series), hits give low values 0.976 | locus YJL095W, strain BCK1, hits give low values 0.989 and 0.983 | locus YJL115W, strain asf1, hits give low values 0.964 | locus YJL129C, strain trk1, hits give low values 0.963 | locus YJL134W, strain LCB3, hits give low values 0.992 | locus YJL154C, strain vps35, hits give low values 0.971 | locus YJL164C, strain tpk1, hits give low values 1 | locus YJL166W, strain qcr8, hits give low values 0.982 | locus YJL168C, strain set2, hits give low values 0.985 | locus YJL187C, strain SWE1 (second series), hits give low values 0.962 | locus YJL187C, strain SWE1, hits give low values 0.981 | locus YJR043C, strain POL32, hits give low values 0.994 | locus YJR066W, strain TOR1, hits give low values 0.943
